In the library only some 3% were active in any assay of this set; here they are far more common.
ALOX12 inh: ALOX12 (human) lipoxygenase inhibition; P18054; purified 12hLO, xylenol orange hydroperoxide absorbance; Potency, µM (doses to about 108 µM), actives largely listed as inhibitors; actives 1.1% (n = 580,000); AID 1671190
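Hydroperoxide product was detected by ferrous iron/xylenol orange as the 573 to 405 nm absorbance ratio. Arachidonic acid at 40 uM (final) was turned over for 30 min at room temperature by 150 nM human 12hLO, pH 7.0 Hepes buffer, after 15 min compound preincubation.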
VDR inhibitor: vitamin D3 receptor (human) inhibition | P11473 | VDR-SRC2-3 peptide fluorescence polarization, 2 h | Potency, µM, most hits filed as inhibitors | actives 0.93% (n = 400,000)
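Two reagent solutions held at 4 deg C in the dark were dispensed, compounds pinned at 23 nl, and the mixture incubated 2 h at room temperature. Read-out: fluorescence polarization of VDR–SRC2-3 peptide binding.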
GCN5L2 inh: GCN5L2 (KAT2A) acetyltransferase inhibition; Q92830; GCN5L2 HAT assay, ThioGlo1 CoA-SH fluorescence; Potency, µM (series often up to 58.9 µM), hits mostly inhibitors; actives 0.21% (n = 390,000); AID 504327
Target sequence (Q92830 whole entry, looked up): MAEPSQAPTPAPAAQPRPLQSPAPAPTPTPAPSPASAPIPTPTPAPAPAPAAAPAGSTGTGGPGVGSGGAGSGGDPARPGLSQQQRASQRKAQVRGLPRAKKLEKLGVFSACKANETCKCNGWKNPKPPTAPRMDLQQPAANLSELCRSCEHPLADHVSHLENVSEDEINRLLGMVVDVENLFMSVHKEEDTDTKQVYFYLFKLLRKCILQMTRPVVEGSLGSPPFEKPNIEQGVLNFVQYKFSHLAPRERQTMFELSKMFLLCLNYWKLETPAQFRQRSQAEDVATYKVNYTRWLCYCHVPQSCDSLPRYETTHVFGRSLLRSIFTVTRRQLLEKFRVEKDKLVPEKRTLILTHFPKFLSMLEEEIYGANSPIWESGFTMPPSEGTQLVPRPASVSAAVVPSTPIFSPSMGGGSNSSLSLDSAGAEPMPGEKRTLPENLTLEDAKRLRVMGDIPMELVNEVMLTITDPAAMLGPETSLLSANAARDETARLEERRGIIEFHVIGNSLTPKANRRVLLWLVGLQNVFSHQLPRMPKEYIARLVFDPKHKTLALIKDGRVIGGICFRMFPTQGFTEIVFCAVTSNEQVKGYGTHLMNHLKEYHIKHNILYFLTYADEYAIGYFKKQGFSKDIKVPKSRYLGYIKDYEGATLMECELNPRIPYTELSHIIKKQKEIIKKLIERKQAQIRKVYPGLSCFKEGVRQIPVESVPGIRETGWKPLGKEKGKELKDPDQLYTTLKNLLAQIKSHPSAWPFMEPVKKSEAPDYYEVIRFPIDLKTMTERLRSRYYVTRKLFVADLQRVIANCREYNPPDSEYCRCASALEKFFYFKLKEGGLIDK
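GCN5L2 (20nM final) in 50mM HEPES, 0.1mM EDTA pH 7.5, 0.01% Tween-20 was preincubated 15 min at room temperature with compound, then given ThioGlo1 (50uM), H3(1-25) peptide (75uM) and acetyl-CoA (70uM); CoA-thiol fluorescence (Ex340/Em540) was read at 0 and 20 min.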
PLK1 PBD inh: inhibitors of human PLK1 polo-box domain binding | Potency, µM, hits mostly inhibitors | actives 2.8% (n = 360,000) | P53350 | Plk1 PBD binding of FITC phosphopeptide, fluorescence polarization; also: series mostly up to about 57 µM; nearly all actives have a fitted effect of over 65% in size
Hits are given with their value; – = inactive; ? = inconclusive; · = not tested or not shown; ! = a repeat was not active; [ ] = another dose, or the depositor's remark. Calls follow the shape of the dose curve; as a rule, active = well fitted curve in the direction sought with a large enough effect; inconclusive = small, poorly fitted or top-dose-only effect, or another doubt; inactive = no such curve, though single readings can be large; an effect the other way counts as inactive or inconclusive.

SMILES	ALOX12 inh	VDR inhibitor	GCN5L2 inh	PLK1 PBD inh
COc1ccc(C2=N[C@H](c3ccccc3)CO2)cc1	·	–	–	·
Clc1cc(NCc2ccccc2)ncn1	–	–	–	–
COc1ccc(NC(=S)NC(=O)/C=C/c2ccco2)c(OC)c1	35µM	–	–	–
O=C(Nc1cccc(F)c1)C1CC(=O)N(c2ccc(Br)cc2)C1 (stereo not drawn)	?	–	–	30µM
CCc1nc2ccccc2n1CC(=O)N1CCN(Cc2ccccc2)CC1	–	–	–	21.2µM
c1ccc(Cc2nn3c(Cn4nnc5ccccc54)nnc3s2)cc1	56.2µM	89.1µM	–	8.44µM
O=c1oc2ccccc2cc1S(=O)(=O)N1CCCCCC1	–	·	·	·
Cc1cc(Oc2nc3ccccn3c(=O)c2/C=C(\C#N)C(=O)NC2CCS(=O)(=O)C2)ccc1Cl (stereo not drawn)	?	32µM	–	–
Cc1ccc(Cc2ccc(C(=O)NNC(N)=S)o2)cc1	–	–	–	26.7µM
O=C(Nc1ccccc1Cl)c1cnccn1	–	–	–	–
CN1CCN(c2cc3c(c4c2[nH]c2ccccc24)C(=O)CC(C)(C)C3)CC1	39.8µM	–	–	–
CCOc1ccc(NC(=O)c2nc(S(=O)(=O)Cc3ccc(C)cc3)ncc2Cl)cc1	–	·	·	·
O=S(=O)(Nc1ccc(N2CCOCC2)cc1)c1ccc(Cl)s1	–	–	–	–
Nc1ccccc1SCc1ccccc1Cl	?	–	–	15µM
NS(=O)(=O)c1ccc(NC(=O)c2c(Cl)cccc2Cl)cc1	–	–	–	21µM
COc1ccccc1C(=O)N1CCN(c2cccc(Cl)c2)CC1	–	–	–	24µM
CC(S(=O)(=O)c1ccccc1)S(=O)(=O)c1ccccc1	–	·	·	–
Cc1ccc(/C=C/C(=O)OC(C)C(=O)c2ccc(C)c(C)c2)o1 (stereo not drawn)	6.31µM	·	·	·
O=C(/C=C/c1ccc(O)c(O)c1)OCCc1ccccc1	11.2µM!	–	–	–
COC(=O)c1cc(N)cc(C(=O)OC)c1	–	·	·	·
N/C(=N\OC(=O)CSc1ccccc1)c1ccc([N+](=O)[O-])cc1	–	–	–	26.7µM
CC(=O)Nc1ccc(NC(=O)c2ccc3c(c2)NC(=O)c2ccccc2S3)cc1	–	–	–	·
CC(C)(C)c1ccccc1NC(=S)NC1CCCCC1	39.8µM	–	–	–
CNS(=O)(=O)c1ccc(NC(=O)c2ccoc2C)cc1	–	–	–	–
Cc1ccc(NC(=S)NC(=O)c2ccc(Br)o2)c(C)c1	–	–	–	–
SMILES	ALOX12 inh	VDR inhibitor	GCN5L2 inh	PLK1 PBD inh
CCOc1ccc(N2C(=O)C(Cl)=C(N3CCOCC3)C2=O)cc1	–	28µM	–	–
CCOc1cc(/C=C2\C(=O)N(CCC#N)N=C2C)ccc1OCC(N)=O	–	–	–	19µM
O=C(CN1C(=O)c2cccc3cccc1c23)Nc1ccc2c(c1)OCO2	–	–	3.55µM	–
COc1cccc(C2CC(=O)N3CN(C4CCCCC4)CSC3=C2C#N)c1 (stereo not drawn)	13µM	?	?	·
O=C(CSc1nnnn1-c1cccc2c1CCCC2)N1CCCC1	–	–	–	4.74µM
O=C(Nc1ccccc1N1CCCCC1)c1ccc(-c2ccc(Cl)cc2)o1	–	–	–	27µM
COc1ccccc1CNCCS(=O)(=O)NN1CCOCC1	–	–	–	11µM
O=C1CCCN1CCCNC(=S)Nc1ccc(Nc2ccccc2)cc1	–	–	–	–
O=C(Nc1nc(-c2ccccc2)ns1)c1ccncc1	–	?	?	8.4µM
Cc1ccc(C(=O)NC2CCN(c3cc(-c4ccccc4)[nH]n3)C2)cc1 (stereo not drawn)	–	·	·	·
Cn1c(-c2ccc(F)cc2)cnc1NCc1cccc(F)c1	?	–	–	–
O=C(CCCc1ccccc1)N1CCC2(CC1)CC(Cc1nc(-c3cccnc3)no1)CCO2 (stereo not drawn)	–	·	·	·
COC(=O)c1ccc(NC(=O)Cn2ncn3nc(-c4cc(C)ccc4C)cc3c2=O)cc1	–	·	·	·
CCCCCCS(=O)(=O)CCO	–	·	·	·
COc1cc2c(-c3cc4ccccc4o3)cc(=O)oc2cc1C	–	·	·	·
COc1cc(OC)cc(-c2nc(-c3ccccc3OC)no2)c1	–	–	–	27µM
CCc1cc(N2CCOCC2)cc2c1[nH]c1ccccc12	–	–	–	24µM
Cc1ccc(C(C)C)c(OC(=O)c2ccc(C#N)cc2)c1	–	·	·	·
Cc1ccc(C)c(N2CCN(c3ccc4cc(S(=O)(=O)N5CCCCC5)ccc4n3)CC2)c1	?	?	–	–
O=C(NN1CCOCC1)c1ccn(COc2cccc(Cl)c2Cl)n1	–	·	·	·
c1ccc(-c2cn3c(n2)CO[C@@H](CNCC2CCCCC2)C3)cc1	–	·	·	·
O=C(Nc1cc(S(=O)(=O)N2CCOCC2)ccc1O)c1ccc(S(=O)(=O)N2CCCCC2)cc1	–	–	–	–
CCN1CCC2(CC1)Cc1ccccc1CN(S(=O)(=O)c1ccccc1)C2	–[6.33 µM]	·	·	·
CCCNC(=O)N[C@@H]1C[C@H](Cn2cc(-c3cccnc3)nn2)[C@@H](O)[C@H]1O	14µM	·	·	·
Clc1cccc(/C=N/N=C/c2cccc(Cl)c2)c1	–	·	·	·
SMILES	ALOX12 inh	VDR inhibitor	GCN5L2 inh	PLK1 PBD inh
O=C1NC[C@H](Cc2ccccc2)N(C[C@H]2CCCN2C[C@H](Cc2ccccc2)N2C[C@H](Cc3ccc(O)cc3)N(CC3CCCCCC3)C(=O)C2=O)C1=O	?	–	·	–
COc1cccc(N2C(=O)NC(=NC3CCCC3)C23CCN([S+](=O)([O-])c2cccc(C(F)(F)F)c2)C3)c1 (stereo not drawn)	–[6.33 µM]	·	·	·
Cc1ccc(CS(=O)Cc2ccc(F)cc2Cl)cc1 (stereo not drawn)	–	·	·	·
Cc1ccc(-c2cc(C(=O)N3CCN(C)CC3)c3ccccc3n2)s1	–	·	·	·
Cc1cccc(-c2nsc(SCC(=O)NCc3ccco3)n2)c1	–	–	–	21µM
CC1CCN(c2ccc(NC(=O)c3ccccc3SC3CCS(=O)(=O)C3)cc2)CC1 (stereo not drawn)	6.3µM	·	·	·
COc1ccc(Cl)cc1C(=O)N1CCC2(CC1)N(c1ccccc1)C(=O)CS2(=O)=O	–	·	·	·
CN(Nc1cccc(Cl)c1)c1cccc(Cl)c1	31.6µM	–	·	–
O=S1(=O)CCN2C(c3cccc(Br)c3)=CSC2=N1	22.4µM	·	·	·
CCN(CC)S(=O)(=O)c1ccc(S(=O)(=O)N2CCN(CCC#N)CC2)cc1	–	–	–	–
O=[N+]([O-])c1ccccc1OCCCOc1ccc(Cl)c2cccnc12	–	·	·	·
Cc1cc(-c2ccc(N=Nc3ccc4c(S(=O)(=O)O)cc(S(=O)(=O)O)c(N)c4c3O)c(C)c2)ccc1N=Nc1ccc2c(S(=O)(=O)O)cc(S(=O)(=O)O)c(N)c2c1O	–	?	3.2µM	·
O=C1CCC/C(=N/Nc2ccc(Cl)cc2)C1	?	?	–	29.9µM
COc1ccc(-c2nsc3c2NC(=O)CC3c2ccc(OC)cc2)cc1 (stereo not drawn)	–	·	·	·
Cc1ccc(NC(=S)N(CCN(C)C)Cc2cccs2)c(C)c1	–	?	–	8.44µM
Cc1ccc(S(=O)(=O)N/N=C2\C(=O)C3(C)CCC2C3(C)C)cc1 (stereo not drawn)	?	–	–	–
CCOc1ccc(C2NC(=O)C(C#N)=C(S)N2c2ccc(C)cc2)cc1OC (stereo not drawn)	?	18µM	–	–
O=C(c1cnc(Cc2c[nH]c3ccccc23)c(I)c1)N1CCN(Cc2ccccc2)CC1	–	·	·	·
O=C1C=CC2(C=C1)O[C@H](Cc1ccccc1)[C@@H](Cc1ccccc1)O2	–	14µM	·	9.5µM
